HT1080 IDH1KD tx: kills HT-1080 cells with IDH1 knockdown | HT-1080 IDH1 knockdown viability, ATP luminescence, 48 h | Potency, µM (series often up to 46.1 µM), for inactives: at the highest dose activity, negative = toxicity, actives largely listed as cytotoxic | 360,000 compounds, 2% hits | AID 686971;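 further: 0% = DMSO wells and -100% = cell-free medium wells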
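Knockdown cells (IDH1KD HT-1080) received compounds 2 h after plating at 750 cells/well and were kept 48 h at 37 °C in 5% FBS RPMI. A CellTiter-Glo luminescence read gave % activity for curve fitting.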
KB-3-1 tox: kills parental KB-3-1 adenocarcinoma cells. KB-3-1 viability, CellTiter-Glo ATP luminescence, 72 h. 400,000 compounds, 1.4% hits. AID 1347075. Potency, µM (highest dose often 46.1 µM), hits mostly cytotoxic; further: on the % scale 0 is the no-effect control and ±100 the full control effect; nearly all actives have a fitted effect of over 60% in size
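Parental KB-3-1 viability, qHTS format: 72 h compound exposure, 37 °C; CellTiter-Glo; media-only wells and DMSO plates as controls; concentration-effect fits on corrected data.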
HT1080NT lethal: kills 2HG-producing HT-1080-NT fibrosarcoma cells; HT-1080-NT fibrosarcoma viability, CellTiter-Glo ATP luminescence, 48 h; Potency, µM (top dose mostly 46.1 µM), inactives show at the highest dose activity, negative = less viability, usual class: cytotoxic; AID 686970; 360,000 compounds, 1.6% hits;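 further: NT is the 2HG producing partner of a matched IDH1 knockdown line; 0% = DMSO-treated cells and -100% = media-only wells without cells; nearly all actives have a fitted effect of over 55% in size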
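Luminescent CellTiter-Glo readout after 48 hours of compound exposure at 37 degrees C defined viability of HT-1080-NT cells. Activity was normalized to DMSO wells and cell-free media wells; concentration-response curves were fitted and assigned curve classes.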
MCF10A rereplic: DNA re-replication induction in MCF 10a cells; MCF 10A DNA re-replication, Hoechst nuclear intensity, 48 h; AID 624296; 350,000 compounds, 2.9% hits; Potency, µM (highest dose often 46.1 µM), inactives show top-dose activity, positive = re-replication, hits mostly activators; further: % of control where 0% means no effect; nearly all actives have a fitted effect of over 50% in size
KB-V1 cytotox: KB-V1 MDR subline cytotoxicity; 400,000 compounds, 3.4% hits; KB-V1 MDR cells viability, CellTiter-Glo, 72 h; Potency, µM (highest dose often 46.1 µM), actives largely listed as cytotoxic; further: on the % scale 0 is the no-effect control and ±100 the full control effect; nearly all actives have a fitted effect of over 60% in size
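Cells of the MDR subline KB-V1 are plated, dosed with compound at multiple concentrations, and incubated 72 h at 37 degrees C; CellTiter-Glo is then added and luminescence read after 10 min.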
SW480 rerep: inducers of DNA re-replication in SW480 colon cancer cells. SW480 DNA re-replication, Hoechst DNA content imaging, 48 h. AID 624297. 340,000 compounds, 1.8% hits. Potency, µM (titrated, usually from 46.1 µM), inactives show at the top dose re-replication activation, actives largely listed as activators; further: % of control where 0% means no effect; nearly all actives have a fitted effect of over 55% in size
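Readout is total intensity of Hoechst-stained nuclei, excited at 405 nm and collected at 500-530 nm. Compound treatment lasted 48 hr at 37 C in 5% CO2 before staining.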
* hit, by the source's call; i = inactive; ? = inconclusive; . = no result given; [ ] = remark or other dose. Compounds with a hit are over-represented: about 7.9% of the library has one in this group of screens. The call rests on the fitted dose curve; in most records, active means well fitted curve in the direction sought with a large enough effect; inconclusive means small, poorly fitted or top-dose-only effect, or another doubt; inactive means no such curve, though single readings can be large; an effect the other way counts as inactive or inconclusive. Potency means the concentration at half of the fitted maximal effect.

SMILES	HT1080 IDH1KD tx	KB-3-1 tox	HT1080NT lethal	MCF10A rereplic	KB-V1 cytotox	SW480 rerep
Clc1ccc(CSc2nncn2-c2ccc3c(c2)OCCO3)cc1	5.17µM*	13µM*	16.4µM*	9.2µM*	?	20.6µM*
CCCN(CCC)S(=O)(=O)c1ccc(C(=O)Nc2nc3c(s2)CCc2ccccc2-3)cc1	?	9.2µM*	18.4µM*	-7.7%	i	20.6%
CN(C)c1cc[n+](CC(=O)c2ccc(Br)cc2)cc1	-1.1%	i	-12.7%	14.6%	i	9.3%
COc1ccc(Cl)cc1S(=O)(=O)Nc1cccc(-c2ccc(N3CCCC3)nn2)c1	.	i	.	.	i	.
Cc1cccc(OCC(=O)OCc2cc(=O)n3nc(-c4cccs4)sc3n2)c1	.	i	.	.	i	.
O=C(CSc1c2c(nc3cc(Cl)ccc13)CCCC2)N1CCN(c2ccccc2F)CC1	.	i	.	.	?	.
CCC(=O)Nc1nc(-c2ccc3c(c2)CC(C)N3S(C)(=O)=O)cs1 (centres undefined)	-10.6%	?	-9.8%	-9.5%	i	-20.3%
CCOC(=O)c1cc(OC(=O)c2ccccc2C)n(-c2ccccc2)n1	.	i	.	.	i	.
Cc1ccc(OCC(=O)Nc2c(Cl)ccc3nsnc23)cc1C	.	i	.	.	?	.
COc1ccc2[nH]c(C)cc(=O)c2c1	12.8%	i	11.6%	-1.4%	i	-3.4%
COc1ccccc1N=C(C)C1=C(O)CC(c2ccccc2)CC1=O (centres undefined)	?	?	?	?	1.46µM*	2.06µM*
CC(C)CCNC(=O)C1CCN(Cc2cccc(OCc3ccccc3)c2)CC1	23.1µM*	i	?	?	i	?
O=C(CSc1nc2ccccc2n1S(=O)(=O)c1cccc([N+](=O)[O-])c1)NCCc1ccccc1	-8.9%	?	-4.0%	14.5%	3.66µM*	-1.8%
CCCCNC(=S)N(C)/N=C/c1ccc(OCC(=O)Nc2c(C)cc(C)cc2C)c(OC)c1	?	i	-27.1%	18.4µM*	i	16.4µM*
CC(C)Oc1cccc(NC(=O)C2(C)CCN2C(=O)C(C)C)c1 (centres undefined)	0.5%	i	10.7%	.	i	.
O=C(c1ccc(S(=O)(=O)N2CCCCC2)cc1)N1CCN(Cc2ccc3c(c2)OCO3)CC1	-1.2%	?	-0.8%	12.0%	2.59µM*	-6.3%
O=C(O)CNc1nc(-c2ccccc2)nc2c1oc1ccccc12	-22.9%	i	-7.8%	6.7%	?	1.0%
COc1cc(S(=O)(=O)N2CCN(c3ccccc3)CC2)ccc1Cl	12.3%	i	1.5%	6.9%	23.1µM*	6.3%
O=C(NCc1ccccn1)C1CC(c2ccc(Cl)c(Cl)c2)=NO1 (centres undefined)	?	?	-20.4%	11.2µM*	?	16.2%
CCOC(=O)c1c(-c2ccc(C)o2)csc1NC(=O)COC(=O)c1cccs1	-10.1%	i	-4.0%	9.1%	i	-2.6%
COc1ccc(Br)cc1CN1C(=O)NC2(CCCCCC2)C1=O	-23.4%	i	-4.3%	23.4%	i	-4.3%
O=C1CN(C(=O)Nc2ccccc2Cl)C(c2ccccc2)c2c(sc3c2CCCC3)N1 (centres undefined)	.	i	.	.	?	.
Cc1cc(Nc2cccc([N+](=O)[O-])c2)n2c(nc3ccccc32)c1C#N	16.4µM*	5.17µM*	?	6.31µM*	3.26µM*	?
CC(C)CC(=O)Nc1ccc2nn(-c3ccccc3)nc2c1	-13.8%	i	-7.5%	10.6%	16.4µM*	13.5%
CCN(CC)c1ccc(-c2nn3c(-c4ccccc4OC)nnc3s2)cc1	?	0.82µM*	1.03µM*	?	1.46µM*	1.3µM*
SMILES	HT1080 IDH1KD tx	KB-3-1 tox	HT1080NT lethal	MCF10A rereplic	KB-V1 cytotox	SW480 rerep
Cc1cc(S(=O)(=O)Nc2cc3c(cc2NCc2ccccc2)n(C)c(=O)n3C)ccc1F	.	i	.	.	20.6µM*	.
Nc1nc(N)c2c(ccc3nccc32)[nH]1	4.61µM*	?	5.8µM*	?	i	20.1%
CCC1C(O)=C(c2ccccn2)C(=N)N1c1ccccc1 (centres undefined)	0.0%	i	0.0%	13µM*	i	18.4µM*
CN1C(=O)C(O)(CC(=O)c2cccnc2)c2ccccc21 (centres undefined)	4.2%	i	3.5%	?	i	-3.5%
CC(=O)N1CCN(c2ccc(NC(=O)c3ccco3)cc2Cl)CC1	-2.8%	i	-3.8%	8.2%	i	-3.6%
COc1ccc(NC(=O)c2cccc(Oc3ccccc3)c2)cn1	3.66µM*	8.2µM*	5.17µM*	?	?	?
CCOC(=O)c1c(-c2ccc(OC)cc2)nc2nonc2c1N	4.1%	?	-2.7%	-5.1%	13µM*	-12.3%
Cc1ccc(Oc2nc3c(c(=O)n(Cc4ccccc4F)c(=O)n3C)n2C)cc1	8.0%	i	-1.7%	1.9%	11.6µM*	-6.7%
CCOC(=O)N1CCN(c2nc(-c3ccccc3)c3ccccc3n2)CC1	7.8%	i	?	8.2µM*	i	16.4µM*
Cc1ccc(C)c2nc3sc(C(=O)N4CCOCC4)c(N)c3cc12	3.26µM*	?	4.11µM*	?	?	?
Cc1ccc(N(Cc2cc3ccccc3[nH]c2=O)C(=O)c2cccs2)cc1C	17.2%	i	13.9%	-3.6%	?	?
Nc1ccc(CSc2ccc(Cl)cc2)c(Cl)c1	-27.3%	i	-7.8%	20.6µM*	i	?
COc1ccc(CN2CCN(c3ccccc3OC)CC2)cc1OC	-11.8%	i	-3.1%	2.06µM*	?	-17.1%
CC(CCc1ccccc1)NC(=S)NC(=O)c1ccco1 (centres undefined)	-5.3%	i	-3.8%	5.3%	?	0.0%
O=C(NC(=S)Nc1ccccc1)c1cc(-c2ccccc2)nc2ccccc12	-11.3%	i	-5.9%	15.5%	i	9.6%
COc1ccc(OC)c(/C=C/c2ccccc2)c1	.	?	.	.	i	.
CCOc1ccc(NC(=O)c2cc3sc(Cl)cc3n2CC)cc1	.	i	.	.	?	.
CC(O)CNCCCOc1ccccc1OCc1ccccc1 (centres undefined)	-16.2%	i	-7.5%	-0.8%	?	-7.8%
Cc1ccc(-c2nnc3n2N=C(c2ccccc2)CS3)cc1	12.2%	i	5.2%	0.7%	i	-6.0%
COc1ccc(CCNc2cc(C)nc3c(-c4ccccc4)c(C)nn23)cc1OC	-1.1%	i	-1.2%	19.2%	8.2µM*	-34.5%
COc1ccc(OCC(=O)Nc2ccccc2O)cc1	-9.8%	i	-15.3%	0.0%	16.4µM*	11.8%

Screening data: PubChem BioAssay, National Center for Advancing Translational Sciences (NCATS)
